About 83,000 compounds went through this panel and 20% of them were active in at least one assay; those are over-represented in the sample as a whole.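 Note: values are percent growth. 100 is the growth of untreated cells, values between 100 and 0 indicate rising inhibition; between -100 and 0 indicates cell death.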 Values without a mark were called inactive. Active and inactive are the calls of the source. How the source made its calls: active means growth percent below 10; inactive means the rest.

What all share (assay): NCI-60 one-dose screen, 48 h (100 = growth as untreated, 0 = no growth, -100 = all killed)
What all share (conditions): 10 µM

Assay [1] concerns SR leukemia.
The test system of assay [2] is RPMI-8226 leukemia.
For assay [3], the system named is OVCAR-8 ovarian.
The test system of assay [4] is OVCAR-5 ovarian.
In assay [5] the test system is OVCAR-4 ovarian.
Assay [6] deals with SK-OV-3 ovarian.
For assay [7], the system named is OVCAR-3 ovarian.
Assay [8] deals with HS 578T breast.
In assay [9] the test system is NCI/ADR-RES ovarian.
Assay [10] deals with IGROV1 ovarian.

Turning to `COc1ccc(C(=O)COc2cccc(/C=C3\Cc4ccccc4C3=O)c2)cc1`, the growth was 56.7% in [1]; 57.9% in assay [2]; 91.7% in [3]; 88.5% in assay [4]; 76.8% in assay [5]; 95.8% in assay [6]. Also, the growth in assay [7] is 97.2%; in [8], 86.9%; in assay [9], 74.4%.

For the compound `O=C(Nc1ccc(OCc2nnc(-c3ccc(Cl)cc3)o2)c(F)c1)Nc1ccc(Cl)c(C(F)(F)F)c1`, the growth is -15.4% (active) in assay [1]; -22.2% (active) in assay [2]; 11.6% in assay [3]; 26.6% in assay [4]; 17.2% in assay [5]; 35.2% in assay [6]. Moreover, the growth in assay [7] is 0.829% (active); in [8], 14.5%; in assay [9], 7.99% (active).

Regarding `CCN(CC)CCN1c2nc3ccccc3cc2Sc2cc3ccccc3nc21`, the growth in [1] was -53% (active); in [2], -15.9% (active); in [3], 7.3% (active); in assay [4], 13.6%; in assay [5] it was 15.8%; in assay [6], 46%. For the same compound, the growth in assay [7] was 27.1%; in [8], 12.4%; in assay [9] it was 4.85% (active).

On to `COc1ccc(-c2nc(-c3nc4ccc(C)cc4[nH]3)cc3c2[nH]c2ccccc23)cc1`, for which the growth in assay [1] was 10.2%; in assay [2], 16.2%; in [3], 21.4%; in assay [4], 83.9%; in assay [5], 45.1%; in assay [6], 107%. Moreover, the figures for the growth in assay [7], in assay [8] and in [9] were 45.1%, 66.9% and 19.4%, respectively.

`Cc1cc(C)nc(NS(=O)(=O)c2ccc(Nc3nc4nc(NCc5ccccc5)nc(-c5ccc(O)cc5)c4c(=O)[nH]3)cc2)n1`: the growth is 26.5% in assay [1]; 18.1% in assay [2]; 49.5% in assay [3]; 45.2% in [4]; 18.3% in assay [5]; 35.2% in assay [6]. The results for the growth in assay [7], in assay [8] and in assay [9] were 34.2%, 35.6% and 20.3%, respectively.

For the compound `Cc1nc2n(c(=O)c1CCN1CCC(c3noc4cc(F)ccc34)CC1)CCC[C@@H]2O`, the growth in [1] is 93.8%; in assay [2], 111%; in assay [3], 97.5%; in assay [4], 88.6%; in assay [5] it was 105%; in [6], 103%. For the same compound, the growth in assay [10] was 105%; in [8], 100%; in assay [9] it was 97.2%.

As for `Cc1ccc(C)c(COc2cc(NC(=O)c3ccc4c(c3)OCO4)ccc2N(C)S(C)(=O)=O)c1`, the growth is 13.2% in assay [1]; 24.9% in assay [2]; 24.9% in assay [3]; 30.7% in [4]; 29.7% in assay [5]; -21% (active) in assay [6]. The figures for the growth in [7], in [8] and in assay [9] were -20.6% (active), -32.9% (active) and -5.26% (active), respectively.

Turning to `CC1C(=NC(=O)c2cnccn2)C(C)C(c2ccc(Cl)cc2)NC1c1ccncc1` (centres undefined), the growth was 126% in [1]; 69.1% in [2]; 88.3% in [3]; 103% in assay [4]; 122% in assay [5]; 94.4% in assay [6]. The growth was 113% in assay [7], 125% in assay [8] and 90.3% in assay [9].

`COc1ccc(N(C)c2ncnc3occ(C)c23)cc1`: the growth in assay [1] is -36.1% (active); in assay [2], -36.1% (active); in assay [3] it was -21.9% (active); in assay [4], 28.1%; in assay [5], 40.2%; in [6] it was 19.9%. The growth is -11.1% (active) in [10], 110% in assay [8] and -16.2% (active) in [9].

On to `CCN(CC)CCCC(C)N=C(C1=C(C(=NC(C)CCCN(CC)CC)c2cccc(OC)c2)C(=O)NC1=O)c1cccc(OC)c1` (centres undefined), for which the growth in assay [1] is 2.6% (active); in [2], -30.6% (active); in assay [3], -11.3% (active); in assay [4], -3.07% (active); in assay [5] it was -23.5% (active); in assay [6] it was 9.81% (active). The growth in assay [7] was -17.7% (active); in assay [8], 16.4%; in assay [9], 4.23% (active).

As for `CCOC(=O)Cn1c(=O)c2sc3ncccc3c2n2nnc(-c3ccccc3)c12`, the growth in assay [1] was 93.5%; in assay [2], 94.7%; in assay [3] it was 102%; in assay [4], 105%; in [5], 101%; in [6], 94%. In addition, the growth in assay [7] is 120%; in [8], 112%; in [9] it was 105%.

Turning to `COc1cc(-c2ccc(N=Nc3ccc4c(S(=O)(=O)O)ccc(N)c4c3O)c(OC)c2)ccc1N=Nc1ccc2c(S(=O)(=O)O)ccc(N)c2c1O`, the growth in assay [1] is 146%; in assay [2], 115%; in assay [3], 99.6%; in assay [4], 111%; in [5], 98.4%; in assay [6], 91.4%. Besides, the growth in assay [7] is 109%; in assay [8] it was 124%; in assay [9], 109%.

Take `O=[N+]([O-])c1cccc(/C=N/NC(=S)NC23CC4CC(CC(C4)C2)C3)c1`: the growth was 81.4% in [1]; 93.1% in assay [2]; 40.6% in assay [3]; 101% in assay [4]; 39.5% in assay [5]; 62.4% in [6]. Further, the growth in assay [10] was 76.3%; in assay [8] it was 67.5%; in assay [9], 67.2%.

On to `CSc1ccc(-c2cc(-c3ccc(NC(=O)CCCN4CCCC4)cc3)nc(-c3ccc(NC(=O)CCCN4CCCC4)cc3)c2)cc1`, for which the growth is 32.2% in [1]; 73.2% in [2]; 76.4% in [3]; 72.3% in assay [4]; 67.3% in assay [5]; 75.2% in assay [6]. The growth in assay [7] was 63.4%; in assay [8] it was 55%; in [9], 95.5%.

In the case of `COC(=O)c1cc2oc(/C=C3/SC(=S)N(N)C3=O)cc2n1Cc1ccccc1`, the growth is 20.8% in assay [1]; -4.46% (active) in assay [2]; 31.1% in [3]; 72.6% in assay [4]; 51% in assay [5]; 98.2% in assay [6]. Moreover, the results for the growth in assay [7], in assay [8] and in assay [9] were 55%, -27.4% (active) and 52.5%, respectively.

Regarding `CS(=O)(=O)c1nccc(-c2c(-c3cccc(OCc4ccc(F)cc4)c3)nc3sccn23)n1`, the growth in assay [1] was 38.6%; in assay [2], 71.7%; in assay [3], 86.3%; in [4], 102%; in assay [5] it was 65.1%; in [6], 60.7%. The growth in assay [10] is 49.7%; in assay [8] it was 73.4%; in assay [9], 89.4%.

Regarding `O=C(COc1cccc(/C=C2\CSc3ccccc3C2=O)c1)c1ccc(Cl)cc1`, the growth is -60.7% (active) in assay [1]; -64.5% (active) in assay [2]; -4.69% (active) in assay [3]; 19.5% in assay [4]; 80.9% in assay [5]; 104% in assay [6]. Moreover, the values for the growth in [7], in assay [8] and in [9] were 57.5%, -25.5% (active) and 7.16% (active), respectively.

As for `O=[N+]([O-])c1cc(Cl)cc(Cl)c1O`, the growth is 103% in assay [1]; 103% in [2]; 103% in assay [3]; 103% in [4]; 108% in assay [5]; 91.3% in [6]. In addition, the growth is 104% in assay [10], 97.6% in assay [8] and 97.6% in [9].

`O=C(CSc1nnc(-c2cccnc2SCc2ccccc2)o1)Nc1nc(Cl)cc(Cl)n1`: the growth in [1] is 101%; in [2] it was 100%; in assay [3], 102%; in [4] it was 106%; in assay [5] it was 106%; in assay [6] it was 110%. Also, the growth in assay [10] was 105%; in [8], 97.4%; in [9], 101%.

Regarding `Cc1ccc(-c2c3c(N)nc(-c4cccnc4)nc3nc3c2c(C)nn3-c2ccccc2)cc1`, the growth in assay [1] is 82.5%; in [2], 81.2%; in assay [3] it was 82%; in assay [4], 90.8%; in assay [5], 50.8%; in [6] it was 66.2%. Moreover, the values for the growth in [10], in assay [8] and in assay [9] were 103%, 72% and 90.3%, respectively.

Take `CCOC(=O)N/N=C/c1ccc(OC)c(OC)c1`: the growth in assay [1] is 105%; in [2], 102%; in assay [3], 102%; in assay [4] it was 112%; in assay [5], 110%; in assay [6], 114%. In addition, the growth in [10] was 110%; in assay [9] it was 116%.

`O=C1c2c(c(=O)[nH]c3ccccc23)CCN1Cc1ccccc1`: the growth in assay [1] was 115%; in [2], 91.9%; in assay [3], 96.4%; in assay [4], 92.9%; in assay [5], 155%; in [6], 98.1%. In addition, the values for the growth in [7], in [8] and in [9] were 121%, 119% and 98.6%, respectively.

On to `CC(C)(O)CCl`, for which the growth in assay [1] is 111%; in [2], 113%; in assay [3], 102%; in assay [4] it was 108%; in assay [5] it was 129%; in [6] it was 119%. Besides, the growth in assay [7] is 114%; in [8] it was 96%; in assay [9] it was 108%.

For `COc1cc(C(=O)n2nc(-c3cc(OC)c(OC)c(OC)c3)nc2N)cc(OC)c1OC`, the growth in assay [1] is 73.5%; in assay [2], 92.4%; in assay [3], 102%; in assay [4] it was 97%; in assay [5], 94.5%; in assay [6], 87.5%. Besides, the growth in [10] was 105%; in assay [8], 103%; in [9], 99.2%.

With `C#CC(C)(O)[C@@H]1C[C@H](CC(=O)O)C1(C)C` (some centres undefined), the growth in assay [1] is 88.9%; in [2] it was 109%; in assay [3], 112%; in assay [4], 102%; in [5] it was 117%; in [6], 116%. The figures for the growth in assay [7], in [8] and in [9] were 119%, 105% and 111%, respectively.

In the case of `CC(=O)C1N=NCC1c1ccccc1` (centres undefined), the growth in assay [1] is 111%; in assay [2] it was 110%; in assay [3], 111%; in assay [4], 98.9%; in assay [5] it was 106%; in assay [6], 103%. The growth was 110% in assay [7], 90% in assay [8] and 104% in [9].

For `COc1cc(N)c2ncccc2c1SC`, the growth was 90.4% in assay [1]; 100% in assay [2]; 98.4% in [3]; 101% in [4]; 105% in [5]; 108% in [6]. In addition, the values for the growth in assay [7], in [8] and in assay [9] were 105%, 92.5% and 99.1%, respectively.

As to `CC(C)(C)OC(=O)N1CCc2c(sc3ncnc(N/N=C/c4ccc(Br)cc4)c23)C1`, the growth is 36.3% in [1]; 19.1% in assay [2]; 73.7% in [3]; 77.6% in assay [4]; 74% in assay [5]; 75.7% in assay [6]. The figures for the growth in assay [10], in assay [8] and in [9] were 61.1%, 73.9% and 35.4%, respectively.

Regarding `Cc1cc(=O)n2nnc3cc(Cl)c(Cl)cc3n12`, the growth was 70.5% in assay [1]; 97.4% in assay [2]; 106% in assay [3]; 107% in [4]; 92.1% in assay [5]; 85.2% in assay [6]. Moreover, the growth was 77.8% in [7], 122% in assay [8] and 101% in assay [9].

`Cc1cccc(N=Cc2ccccc2O)c1C`: the growth was 111% in assay [1]; 96.9% in assay [2]; 98.2% in assay [3]; 108% in assay [4]; 104% in assay [5]; 108% in assay [6]. Moreover, the figures for the growth in assay [10], in [8] and in assay [9] were 115%, 101% and 101%, respectively.

These data come from PubChem BioAssay (NCI).
